High-throughput results: PubChem BioAssay, National Center for Advancing Translational Sciences (NCATS)
The list is not random: actives were taken first. Their share in the collection is about 4.8%.
ATXN2 expr inh = Primary qHTS for Inhibitors of ATXN expression; HEK-293 ATXN2-luciferase reporter, luminescence, 24 h; Potency, µM (highest dose often 57 µM), hits mostly inhibitors; 360,000 compounds, 0.72% hits; further: nearly all actives have a fitted effect of over 55% in size
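qHTS (up to 57 uM final) was run with 24 h compound exposure of reporter cells at 37 °C. Each well was multiplexed: SteadyGlo luminescence measured ATXN2-luciferase expression after a fluorogenic Gly-Phe-AFC viability readout (25 uM final).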
DRD3 antagonist = qHTS of D3 Dopamine Receptor Antagonist: qHTS. D3R cells, DiscoveRx beta-arrestin luminescence, antagonist mode; active compounds read low. D(3) dopamine receptor (Homo sapiens), P35462. 360,000 compounds, 2.5% hits. max response, negative = inhibition, %; in the data active means max response below about -50%; inconclusive means no clear call, values can overlap the other calls
Target sequence (P35462 whole entry, looked up): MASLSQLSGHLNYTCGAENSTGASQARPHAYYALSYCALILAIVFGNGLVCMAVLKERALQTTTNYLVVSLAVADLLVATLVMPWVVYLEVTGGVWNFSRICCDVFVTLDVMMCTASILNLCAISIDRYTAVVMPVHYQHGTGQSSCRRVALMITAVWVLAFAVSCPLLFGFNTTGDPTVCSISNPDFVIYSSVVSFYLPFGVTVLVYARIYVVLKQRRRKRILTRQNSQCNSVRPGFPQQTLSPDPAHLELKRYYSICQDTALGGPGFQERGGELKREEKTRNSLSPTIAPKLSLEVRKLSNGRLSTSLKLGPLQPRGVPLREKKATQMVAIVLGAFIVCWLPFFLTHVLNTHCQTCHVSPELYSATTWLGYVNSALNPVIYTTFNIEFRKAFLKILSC
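Cells expressing the human receptor were seeded at 1500 cells/well, incubated overnight at 37 degrees C in 5% CO2, then exposed to library compounds with dopamine controls for 90 minutes at 37 degrees C before luminescent detection.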
DRD3 agonist = qHTS of D3 Dopamine Receptor Agonist: qHTS | D(3) dopamine receptor (Homo sapiens), P35462 | max activation, % | 410,000 compounds, 0.58% hits | D3R DiscoveRx beta-arrestin cells, luminescence, 90 min; in the data active means max activation above about 30%
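Agonist mode: compounds and dopamine controls were applied to plated cells for 90 min at 37 degrees C after an overnight attachment at 1500 cells/well. Luminescent read-out followed 30 - 60 minutes at room temperature with DiscoveRx detection reagent.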
TGFb SMAD3 inh = qHTS for Inhibitors of TGF-b; HepG2 CAGA-GFP TGF-b/SMAD3 reporter, GFP fluorescence, 18 h; TGF-beta stimulated, 500 pg/mL final; Potency, µM (doses to about 46.1 µM), hits mostly inhibitors; 410,000 compounds, 1.2% hits; further: nearly all actives have a fitted effect of over 65% in size
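HEPG2 CAGA-GFP reporter cells (1000/well, DMEM with 1% FBS) received compounds, then recombinant TGF-beta at 500 pg/mL final for 18 hours at 37 degrees C. Per-cell GFP summed per well was normalised to unstimulated and stimulated DMSO controls before curve fitting.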
S2 tox = Viability Counterscreen for Primary qHTS for Inhibitors of ATXN expression | S2 cells (HEK-293 line with an ATXN2-luciferase reporter) viability, CellTiter-Fluor protease fluorescence, 24 h | Potency, µM (top dose mostly 56.7 µM), most hits filed as cytotoxic | 400,000 compounds, 0.49% hits; further: nearly all actives have a fitted effect of over 40% in size
HepG2 tox = qHTS for Inhibitors of TGF-b: Cytotox Counterscreen | HepG2 CAGA-GFP viability, ATP luminescence, 18 h | 410,000 compounds, 0.76% hits | Potency, µM (doses to about 46.1 µM), actives largely listed as cytotoxic
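CellTiter-Glo luminescence gave cytotoxicity after 18 hours at 37 degrees C. The cells were HepG2 CAGA-GFP in 1% FBS DMEM, stimulated with 500 pg/mL TGF-beta after compound addition. %Activity was normalised to no-cell wells (complete cell-killing) and DMSO (no toxicity), and curves were fitted and classified.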
A number is an active result; n = inactive; u = inconclusive; x = no result shown; [ ] = another dose, or the depositor's remark. Unless noted, the call rests on the fitted dose curve; in most records, active means well fitted curve in the direction sought with a large enough effect; inconclusive means small, poorly fitted or top-dose-only effect, or another doubt; inactive means no such curve, though single readings can be large; an effect the other way counts as inactive or inconclusive.

SMILES	ATXN2 expr inh	DRD3 antagonist	DRD3 agonist	TGFb SMAD3 inh	S2 tox	HepG2 tox
CCOCCc1nn2c(=O)cc(COC(=O)C(CC)c3ccccc3)nc2s1 (configuration not stated)	n	x	n	n	n	n
Brc1ccc(C=C2C=c3ccccc3=C2)cc1	x	x	x	n	x	n
COc1ccc(C(CNC(=O)c2oc3ccc(C)cc3c2C)N2CCOCC2)cc1 (configuration not stated)	x	x	n	n	x	n
COc1ccccc1N1CCN(Cc2cn[nH]c2-c2ccc(F)cc2)CC1	n	-66.8	n	n	u	n
Cc1ccc(CNC(=O)c2ccc(CSCc3c(F)cccc3Cl)o2)cc1	n	x	n	15.8µM	n	n
COc1cc2c(NC3CCN(C)CC3)nc(N3CCCN(C)CC3)nc2cc1OCCCN1CCOCC1	x	x	x	10µM	x	n
Cc1c(Cn2c(C)nc3c(C(=O)O)cc(N4CCOCC4)cc32)cccc1C(F)(F)F	n	x	x	x	x	x
COc1ccccc1Cc1nc2ccccc2nc1SCC(=O)N1CCC(C)CC1	n	x	n	15.8µM	u	n
CC(C)CCNC(=O)C1CCC(Cn2c(=O)c3sccc3n(CC(=O)NC(C)C)c2=O)CC1 (configuration not stated)	n	x	n	n	n	n
CN(C)CCOc1cc(-c2cn[nH]c2)ccc1NC(=O)C1COc2ccccc2O1 (configuration not stated)	n	x	x	x	x	x
Cc1cc2c(n1-c1ccc(C(=O)NCC(C)c3ccccc3)cc1)CCCC2 (configuration not stated)	n	x	n	u	n	n
Fc1ccc(Nc2c(-c3c[nH]c4ccccc34)nc3ccccn23)cc1	n	x	n	n	n	n
CCCC1=NN2C(=N)/C(=C\c3cc(C)n(Cc4ccccc4)c3C)C(=O)N=C2S1	x	n	n	u	n	n
CCOc1cc(/C=C2\CCCC(C(=O)C(F)(F)F)=C2O)ccc1O	n	-52.2	n	n	n	n
COc1ccc(CCNCc2ccc(OCc3ccccc3)cc2)cc1	n	n	n	u	n	n
CCCCC(=O)NC(c1ccc(OC)cc1)c1ccc2cccnc2c1O (configuration not stated)	x	n	n	u	u	n
Cc1ccc(C)c(NC(=O)c2nnn(CC(=O)Nc3cccc(C)c3C)c2N)c1	x	x	40.3	n	x	n
CC(=O)Nc1ccc(CN2CCCCCCC2)cc1	n	u	n	n	n	n
Cc1c(C(=O)NC(C)(C)C)sc2ncnc(NCCN(C)C)c12	x	x	x	x	n	x
CC(C)(C)NC(=O)CN(C(=O)Cn1nnc(-c2ccc(Cl)cc2)n1)C1CCN(Cc2ccccc2)CC1	n	n	n	15.8µM	u	17.8µM
CCCCCc1cc(=O)oc2c(C(CCN(CC)CC)c3ccc(OC)cc3)c(OC)cc(OC)c12 (configuration not stated)	u	n	n	u	32µM	n
O=C(Nc1cccc(C(F)(F)F)c1)c1cnn(-c2cccc(F)c2)c1C1CCNCC1	x	x	n	n	x	n
Cn1cc(CN2CCC(C(=O)NC(c3ccc(F)cc3)c3ccc4ccccc4n3)CC2)c2ccccc21 (configuration not stated)	28.2µM	-58.0	n	u	28.2µM	10µM
CCOc1ccccc1NC(=O)CN1C(=O)COc2ccc(S(=O)(=O)N3CCCCCC3)cc21	x	x	n	n	x	n
O=C(NCC1(N2CCOCC2)CCCCC1)c1cccc(S(=O)(=O)N2CCc3ccccc3C2)c1	n	n	n	n	n	n
SMILES	ATXN2 expr inh	DRD3 antagonist	DRD3 agonist	TGFb SMAD3 inh	S2 tox	HepG2 tox
N#C/C(=C\c1ccc(-c2ccc(C(=O)O)cc2)o1)C(=O)Nc1ccccc1C(=O)O	n	x	n	n	n	n
CCc1c(C)nc(N2CCOCC2)[nH]c1=O	n	n	n	n	n	n
CC1CCN(S(=O)(=O)c2cc(C(=O)Nc3ccc(Br)cc3F)n(C)c2)CC1	n	x	n	11.2µM	n	n
Nc1ncnc2c1ncn2[C@@H]1O[C@H](CNC(=O)[C@@H]2CCCN2S(=O)(=O)c2ccc(F)cc2)[C@@H](O)[C@H]1O	n	n	36.6	n	n	n
COc1cccc(CNC(=O)c2c(OC)cc(=O)n3c2CCN(C(=O)c2cc(F)cc(F)c2)CC3)c1	x	x	x	x	n	x
COc1cc2c(cc1OC)C(c1cccc([N+](=O)[O-])c1)NC(=O)C2 (configuration not stated)	n[11.3 µM]	n	n	n	n	n
CCn1cc(CN2CCN(CCC(C)C)C(CCO)C2)c2ccccc21 (configuration not stated)	x	n	n	n	n	11µM
CCOc1ccc(NC(=O)CN(C)C(=O)CSCc2ccc(C)cc2)cc1OCC	n	n	n	n	n	5µM
Cc1ccc(C)c(S(=O)(=O)Nc2ccc(S(=O)(=O)Nc3onc(C)c3C)cc2)c1	n	-52	n	n	n	n
COc1cc(OC)c(OC)cc1/C=C/c1cc[n+](C)c2ccccc12	x	x	x	n	x	n
Cc1cc(-c2ccc(S(=O)(=O)Nc3cccc(C(F)(F)F)c3)s2)on1	x	x	n	n	x	n
COc1ccc(CNCCC(c2ccc(F)cc2)c2ccc(OC)cc2)cc1 (configuration not stated)	n	n	n	u	n	n
COC(=O)c1ccc(Oc2cc(C)nc(-n3nc(C)cc3C)n2)cc1	n	-81.7	n	u	n	n
CCCN(C(=O)c1cc2c(=O)oc3ccccc3c2s1)c1ccccc1C	n	x	n	n	n	n
COc1ccc(-c2cnc(C)o2)cc1S(=O)(=O)Nc1ccc(C)c(N(C)C)c1	n	x	n	n	n	n
CC(=O)N(C(C)=O)N1C(=O)/C(=C/c2ccc(Cl)cc2)SC1=S	u	u	n	15.8µM	u	n
Nc1c2c(nc3ccc(Br)cc13)N(Cc1ccccc1)CC2	x	-59	n	u	u	n
O=C(NCCN1CCN(c2cccc(Cl)c2)CC1)C1CCCN(S(=O)(=O)c2cnc[nH]2)C1 (configuration not stated)	n	-85.7	n	n	n	n
CCC(=C(c1ccc(OC)cc1)c1ccc(OC)cc1)c1cn(CC(O)CN2CCN(C)CC2)c2ccccc12 (configuration not stated)	u	n	n	u	x	13µM
CN(Cc1ccccc1O)CC1CCCN(CCc2ccc(Cl)cc2)C1 (configuration not stated)	x	-55	n	n	n	n
